About 83,000 compounds went through this panel and 20% of them were active in at least one assay; those are over-represented in the sample as a whole.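 Note: values are percent growth. 100 is the growth of untreated cells, values between 100 and 0 indicate rising inhibition; between -100 and 0 indicates cell death.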 Unmarked numbers belong to inactive results. The source made the active and inactive calls. Rule for the calls: active = growth percent below 10; inactive = the rest.
What follows are compounds tested on UO-31 renal (assay: NCI-60 one-dose screen, 48 h (100 = growth as untreated, 0 = no growth, -100 = all killed)). Details: 10 µM unless noted.
For C=C(C=O)[C@@H]1CC[C@]2(C)[C@H](CC=C3[C@H]4[C@@H](C)[C@H](C)CC[C@]4(C(=O)OC)CC[C@]32C)[C@@]1(C)CCC#N, the growth was -83.5% (active). With COc1ccc([C@@H]2c3[nH]c4ccccc4c3C[C@H]3C(=O)N(C4CCN(CC5CCCCC5)CC4)CC(=O)N23)c(OC)c1 the growth was 37.3%. Compound c1ccc(C(c2nc3ncncc3[nH]2)N2CSc3nc4ncncc4n3C2)cc1 (configuration not stated) has a growth of 70.9%. Compound Cc1occc1-c1nc2s/c(=C/c3ccc(-c4cc(C(F)(F)F)ccc4Cl)o3)c(=O)n2n1 has a growth of 87.4%. CNCc1cccc2c1OCCCCCCC(C)(O)CC(C)(C)S(=O)(=O)c1ccc(cc1)-c1cnc(N)c(n1)C(=O)N2 (configuration not stated) was tested, and the growth was 23.7%. CS(=O)(=O)c1ncc(-c2ccccc2)cn1 gave a growth of 85.1%. Compound CCOC(=O)c1c(N)c(C#N)cn1-c1cc(OC)c(OC)c(OC)c1 has a growth of 88.8%. With CCCCCc1ccc(S(=O)(=O)Nc2cc(-c3csc(NC(=O)CN4CCN(C)CC4)n3)ccc2OC)cc1 the growth was -92.7% (active). For Cc1nc2ncc(-c3ccc4ncnc(NCc5ccccc5)c4c3)cc2[nH]1, the growth was 45.4%. With C=C(C=O)[C@@H]1CC[C@]2(COC(C)=O)CC[C@]3(C)C(CC[C@@H]4[C@@]5(C)CC[C@H](OC(C)=O)C(C)(C)[C@@H]5CC[C@]43C)[C@@H]12 (some centres not stated) the growth was -94% (active). With Cc1ccc(S(=O)(=O)N(CC[C@@H]2C[C@H]2c2cc3ccccc3o2)S(=O)(=O)c2ccc(C)cc2)cc1 the growth was 80%. COC(=O)c1ccc(NC2=C/C(=N/S(=O)(=O)c3ccc(C(=O)O)cc3)c3ccccc3C2=O)cc1 was tested, and the growth was -1.04% (active).

Source: PubChem BioAssay (NCI)
